Results: the supplement of paper PMC6555819

Experiments:
Experiment in all cases: PBM binding z-score (relative to random genomic background probes); higher = stronger binding; sequences stand for … in GC…GCGATTGACAGCGTAGAATGAAGG
[1] = system: FXR:RXRa (NR concentration 270 nM, RXRa partner concentration 90 nM)
Outline: (§1)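 For binding z-scores, the reference was random background probes on custom Agilent 4×180K protein-binding microarrays. These arrays were incubated 1 h with ligand-free nuclear receptor dimers in PBS pH 7.4, 2% milk, 0.02% Triton X-100, 1 mM DTT, 0.2 mg/mL BSA and 0.4 mg/ml salmon testes DNA. Fluorescence was scanned after antibody detection of each partner (one per run) and regression-normalized.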

[2] = system: LXRa:RXRa (NR concentration 270 nM, RXRa partner concentration 90 nM)
Outline: as §1

[3] = system: LXRa homodimer (NR concentration 270 nM)
Outline: as §1

[4] = system: LXRb:RXRa (NR concentration 270 nM, RXRa partner concentration 90 nM)
Outline: as §1

[5] = system: LXRb homodimer (NR concentration 270 nM)
Outline: as §1

[6] = system: PPARa:RXRa (NR concentration 270 nM, RXRa partner concentration 90 nM)
Outline: as §1

[7] = system: PPARg:RXRa (NR concentration 180 nM, RXRa partner concentration 90 nM)
Outline: as §1

[8] = system: PPARg:RXRa 270nM:90nM, anti-RXR (NR concentration 270 nM, RXRa partner concentration 90 nM)
Outline: as §1

[9] = system: PPARg:RXRa 30nM:10nM, anti-RXR (NR concentration 30 nM, RXRa partner concentration 10 nM)
Outline: as §1

[10] = system: PPARg:RXRa 90nM:30nM, anti-RXR (NR concentration 90 nM, RXRa partner concentration 30 nM)
Outline: as §1

[11] = system: PPARg:RXRa DBDmut IVT, anti-RXR (DBD mutation: RXRa K156A/R161A, NR concentration 270 nM, RXRa partner concentration 90 nM)
Outline: as §1

[12] = system: PPARg:RXRa IVT, anti-PPARg (NR concentration 270 nM, RXRa partner concentration 90 nM)
Outline: as §1

[13] = system: PPARg DBDmut:RXRa IVT, anti-PPARg (DBD mutation: PPARg1 K132A/R137A, NR concentration 270 nM, RXRa partner concentration 90 nM)
Outline: as §1

[14] = system: PPARg DBDmut IVT, anti-PPARg (DBD mutation: PPARg1 K132A/R137A, NR concentration 270 nM)
Outline: as §1

[15] = system: PPARg homodimer (NR concentration 180 nM)
Outline: as §1

[16] = system: PXR:RXRa (NR concentration 270 nM, RXRa partner concentration 90 nM)
Outline: as §1

[17] = system: PXR homodimer (NR concentration 270 nM)
Outline: as §1

[18] = system: RARa:RXR (NR concentration 270 nM, RXRa partner concentration 90 nM)
Outline: as §1

[19] = system: RARa homodimer (NR concentration 270 nM)
Outline: as §1

[20] = system: RARb:RXRa (NR concentration 270 nM, RXRa partner concentration 90 nM)
Outline: as §1

Sequence | PBM binding z-score [1] | PBM binding z-score [2] | PBM binding z-score [3] | PBM binding z-score [4] | PBM binding z-score [5] | PBM binding z-score [6] | PBM binding z-score [7] | PBM binding z-score [8] | PBM binding z-score [9] | PBM binding z-score [10] | PBM binding z-score [11] | PBM binding z-score [12] | PBM binding z-score [13] | PBM binding z-score [14] | PBM binding z-score [15] | PBM binding z-score [16] | PBM binding z-score [17] | PBM binding z-score [18] | PBM binding z-score [19] | PBM binding z-score [20]
CCTACTGGGCCATTCTGAGGTCATTGATCATATG | 2.12 | 3.35 | 4.95 | 2.83 | 0.173 | 3.25 | 1.63 | 2.38 | 0.733 | 1.84 | 4.08 | 4.24 | 0.979 | -0.299 | 1.5 | 4.42 | 3.46 | 3.85 | -0.372 | 2.57
CCTAGTTGGTCAAGGTCAAACACGCTATAGGTAC | 5.04 | 4.62 | 3.57 | 4.52 | 1.24 | 4.81 | 3.13 | 3.93 | 1.16 | 3.04 | 2.18 | 3.37 | 0.444 | 1.42 | 3.34 | 4.48 | 3.25 | 4.41 | 2.79 | 4.19
TAGCCTAGGTCAGATCGGGCTAGTATACGCTATA | 1.81 | 1.03 | -0.52 | 0.639 | -0.577 | 1.73 | 0.628 | 0.874 | -0.237 | 0.393 | 0.118 | 1.07 | -0.407 | -0.708 | 0.037 | 0.63 | -0.428 | 1.5 | -0.679 | 2.78
CCTCGGAGGACAGGAGGTCAGAGCTGTCCGCTTT | 1.56 | 1.79 | 0.686 | 1.2 | -0.929 | 1.96 | -0.08 | 0.65 | -0.913 | -0.13 | 0.39 | 0.452 | -1.92 | -2.09 | 1.28 | 1.81 | -0.0765 | 2.05 | -0.0884 | 2.82
CGTCCAAGGTCATTGCTAGGTCAGTGAAAGCATT | 6.96 | 5.75 | 3.09 | 4.57 | 1.37 | 5.32 | 3.8 | 5.08 | 1.55 | 3.62 | 3.23 | 4.03 | -0.074 | -0.854 | 4.11 | 5.16 | 2.4 | 5.71 | 0.612 | 5.04
ACTGTTAGTTGAGACGAGGGCAACCGATAGGTTG | 0.919 | 0.0939 | -0.0594 | 0.0493 | 0.747 | 0.275 | 0.412 | -0.13 | -0.0644 | 0.0713 | -0.176 | 0.773 | 0.909 | 0.848 | 0.542 | 1.2 | 0.0894 | 0.667 | 0.756 | 1.21
CCGAGTAGGTTAGGGGGCATTCAGGCAACGGTGA | 1.36 | 1.91 | 0.834 | 4.42 | 6.02 | 4.43 | 6.67 | 7.33 | 5.18 | 7.46 | 2.55 | 4.72 | 4.62 | 4.7 | 2.25 | 2.19 | 1.47 | 2.41 | 0.807 | 2.11
ATCTCTAGCTAAAGATAGTTCAGTGAATGCAAAT | -0.338 | -0.141 | 0.164 | 0.199 | 0.452 | 0.345 | 0.318 | -0.271 | -0.0381 | -0.201 | -0.205 | -0.237 | 1 | 0.169 | 0.538 | 0.463 | 0.542 | 0.855 | 0.543 | 0.329
TTACCAAGGTGAGCTGAGGTCGTTGTTCCAACTC | 1.49 | 1.3 | -0.412 | 0.784 | -1.32 | 1.75 | -0.301 | 1.01 | -0.393 | 0.445 | 1.27 | 2.01 | -0.911 | -0.688 | -0.161 | 5 | 0.345 | 2.16 | -0.978 | 1.79
GCATATAGGTAATACAAAGTGAAAGTCCGATTGT | -0.614 | -0.368 | -0.219 | -0.304 | -0.361 | 0.632 | 1.12 | 0.884 | 0.583 | 0.849 | 4.28 | 2.73 | 0.942 | 1.36 | -0.267 | -0.28 | -0.0675 | -0.178 | 0.391 | -0.152
CTCGAAAGGTCGGTTGAGGTGAGGATACGGATAA | 3.07 | 1.84 | -0.0492 | 1.43 | -0.104 | 2.68 | 0.677 | 1.09 | 0.294 | 1.02 | -0.21 | 1.07 | 0.312 | -0.445 | 1.24 | 3.06 | 0.154 | 2.64 | 0.262 | 3.18
TCATATAGGTAAAAGGTAAAAGTCGGTGTGGTAA | 1.72 | 1.53 | 0.146 | 1.47 | 0.114 | 4.59 | 7.89 | 7.76 | 7.87 | 8.16 | 5.05 | 4.32 | 0.348 | 1.01 | 1.81 | 1.39 | 0.507 | 1.78 | 2.04 | 0.854
CAAACTAGGTCGAGAGGTCAAAGTCCGCTTCCCG | 5.34 | 5.53 | 4.87 | 4.61 | 1.17 | 5.6 | 6.98 | 6.37 | 4.44 | 6.54 | 5.89 | 6.2 | 0.871 | -0.159 | 2.68 | 5.25 | 1.9 | 5.44 | 1.21 | 4.24
CGTACTGGGCCAAGGTCATTGATCAGTCAAAGCA | 3.11 | 3.03 | 1.23 | 3 | -0.201 | 3.99 | 4.09 | 4.29 | 1.79 | 3.54 | 4.15 | 4.66 | -0.787 | -0.351 | 1.31 | 3.51 | 1.34 | 3.71 | -0.0917 | 3.35
